PAFAH1B2 inh – inhibitors of human PAFAH1B2 | P68402 | recombinant PAFAH1B2, FP-rhodamine activity probe, fluorescence polarization | inhibition, % at 3.39 µM | 340,000 tested, 1.2% active | AID 492953;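 active means inhibition above the mean of all tested compounds plus 3 SD, cut at about 24% in these data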;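 further: 0% = enzyme with DMSO and 100% = wells lacking PAFAH1B2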
PAFAH1B3 FP inh – inhibitors of human PAFAH1B3 | recombinant PAFAH1B3, FP-rhodamine probe, fluorescence polarization | 340,000 tested, 0.28% active | inhibition, % at 3.39 µM | Q15102;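 active means inhibition above the screen-wide average of all tested compounds plus 3 SD, cut at about 25% in these data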;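 further: 0% = enzyme with DMSO only and 100% = wells lacking PAFAH1B3 protein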
Target sequence (Q15102 whole entry, looked up): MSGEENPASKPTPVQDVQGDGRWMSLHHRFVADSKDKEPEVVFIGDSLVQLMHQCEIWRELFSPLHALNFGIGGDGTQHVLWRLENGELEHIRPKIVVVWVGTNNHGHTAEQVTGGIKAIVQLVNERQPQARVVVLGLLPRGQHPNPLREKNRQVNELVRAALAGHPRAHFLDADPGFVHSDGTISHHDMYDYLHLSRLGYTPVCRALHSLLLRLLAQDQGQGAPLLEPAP
PKA-R1A act – activators of PKA-R1A complex. P00514+P68181. PKA-R1A dissociation, Cy5-IP20 fluorescence polarization; scaled: DMSO 0%, 113 µM cGMP 100%. activation, % at 11.4 µM. 340,000 tested, 0.083% active. AID 504707;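 active means percent activation above the mean of all tested compounds plus 3 SD, cut at about 19% in these data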;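 further: higher means more PKAc released from R1A so a rise in polarization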
PAFAH2 inh – PAFAH2 (human) inhibition. Q99487. recombinant PAFAH2, FP-rhodamine activity probe, fluorescence polarization. inhibition, % at 3.39 µM. 340,000 tested, 0.99% active. AID 492956;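 active means inhibition above the mean over all tested compounds plus 3 SD, cut at about 30% in these data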;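 further: inhibitors block probe labeling of enzyme so polarization drops; 0% = enzyme with DMSO and 100% = wells lacking PAFAH2 protein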
pPAFAH FP inh – pPAFAH (human) enzyme inhibition; Q13093; recombinant pPAFAH, FP-rhodamine probe fluorescence polarization; inhibition, % at 3.39 µM; 330,000 tested, 1.5% active; AID 463082;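 active means inhibition above the mean inhibition across the screen plus 3 SD, cut at about 25% in these data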;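 further: inhibitors block binding of the rhodamine activity-based probe so polarization drops; 0% = enzyme with DMSO and 100% = wells lacking pPAFAH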
Target sequence (Q13093 whole entry, looked up): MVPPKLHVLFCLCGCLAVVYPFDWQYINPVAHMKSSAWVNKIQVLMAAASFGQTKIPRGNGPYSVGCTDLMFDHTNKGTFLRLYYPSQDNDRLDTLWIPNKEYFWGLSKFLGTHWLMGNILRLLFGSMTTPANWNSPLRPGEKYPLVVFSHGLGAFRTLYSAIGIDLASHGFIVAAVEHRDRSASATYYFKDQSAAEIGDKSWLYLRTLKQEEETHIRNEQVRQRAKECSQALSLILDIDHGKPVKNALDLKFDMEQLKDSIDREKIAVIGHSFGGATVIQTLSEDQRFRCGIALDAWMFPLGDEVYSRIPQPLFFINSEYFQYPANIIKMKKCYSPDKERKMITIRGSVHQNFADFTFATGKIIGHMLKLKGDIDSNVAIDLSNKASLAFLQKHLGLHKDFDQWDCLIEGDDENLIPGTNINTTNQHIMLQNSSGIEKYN
PKA-R2B activ – PKA-R2B complex activation | P22694+P31323 | PKA-R2B holoenzyme dissociation, Cy5-IP20 fluorescence polarization; R2B truncated from residue 108, S112A mutant; 0% DMSO only, 100% 113 µM cGMP | 340,000 tested, 0.079% active | activation, % at 11.4 µM;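 active means activation above a cutoff set at the mean over all compounds plus 3 SD, cut at about 18% in these data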;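 further: higher means more holoenzyme dissociation and a rise in polarization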
pPAFAH confirm – confirmation of human plasma PAF acetylhydrolase (pPAFAH) inhibitors; recombinant pPAFAH, FP-Rh probe fluorescence polarization; inhibition, % at 3.39 µM; shares compounds with pPAFAH FP inh; 2,300 tested, 72% active;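 active means mean inhibition of the triplicate above the hit cutoff set for the earlier primary screen, cut at about 25% in these data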;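 further: 0% = enzyme with DMSO and 100% = wells lacking pPAFAH enzyme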
PAFAH2 confirm – PAFAH2 (human) inhibition, confirmed; shares compounds with PAFAH2 inh; recombinant PAFAH2, FP-rhodamine activity probe, fluorescence polarization; inhibition, % at 3.39 µM; 2,300 tested, 65% active;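 active means mean inhibition over three repeats above a set limit taken from the earlier primary screen, cut at about 30% in these data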;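 further: inhibitor blocks binding of rhodamine activity probe so polarization falls; 0% = enzyme with DMSO and 100% = wells lacking PAFAH2 protein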
PAFAH1B3 conf FP – confirmation of human PAFAH1B3 inhibitors. AID 493032. 390 tested, 30% active. shares compounds with PAFAH1B3 FP inh. recombinant PAFAH1B3, FP-Rh activity-based probe, fluorescence polarization. inhibition, % at 3.39 µM;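 active means average inhibition over triplicate runs above the hit cutoff set in the earlier primary screen, cut at about 25% in these data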;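 further: 0% = enzyme with DMSO and 100% = wells lacking PAFAH1B3 protein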
An asterisk follows results filed as active; · = not tested or not shown. Rows were chosen to be rich in hits. Some 2.6% of all compounds tested hit in one or more screens of this group.

SMILES	PAFAH1B2 inh	PAFAH1B3 FP inh	PKA-R1A act	PAFAH2 inh	pPAFAH FP inh	PKA-R2B activ	pPAFAH confirm	others
CCOc1ccc(C2OC34CCCCC3C(C#N)(C#N)C2(C#N)C(=N)O4)cc1OC (configuration not stated)	36.8*	43.4*	-8.5	45.9*	41.9*	-11.8	1.4
Cc1ccc(C(C)C)c(OCc2ccc(C(=O)N/N=C/c3cccc(O)c3O)cc2)c1	15.6	33.2*	-10.7	21.6	54.2*	0.5	51.7*	PAFAH1B3 conf FP=12.5
Cc1ncoc1C(=O)N1CCCC(N2CCN(c3cccc(C(F)(F)F)c3)CC2)C1 (configuration not stated)	-1.7	-0.6	5.6	-4.2	4.3	0.5	·
Cc1cccc(CSc2nc3c(c(=O)[nH]2)CCC3)c1	0.5	-5.0	2.6	14.1	19.9	12.2	·
C=CCN1C(=O)c2ccc(C(=O)N3CCN(c4ccccc4OC)CC3)cc2C1=O	1.0	0.8	-13.2	2.5	-5.0	-8.2	·
O=C(Nc1ccc2nc(-c3ccco3)c(-c3ccco3)nc2c1)N1CCN(c2ccccn2)CC1	9.7	19.7	6.2	17.4	37.0*	-0.2	28.1*
COCCN=C1Sc2nc3ccc(C)cc3cc2CN1Cc1cccs1	-1.8	7.3	-8.7	6.8	40.5*	-5.7	60.5*
O=C(Cn1cnc([N+](=O)[O-])n1)c1ccc(O)c(O)c1	2.2	11.6	-1.4	2.3	56.5*	5.4	19.8
CCc1nn(CC(=O)N2CCN(c3ccc(OC)cc3)CC2)c(=O)c2cc3occc3n12	3.8	3.7	-5.8	6.2	-2.6	-1.2	·
CCC(=O)NC(c1ccco1)c1cc(Cl)c2ccccc2c1O (configuration not stated)	-2.0	-1.0	4.7	7.8	4.2	6.6	·
Cc1nc2cc(C(F)(F)F)ccc2n1CCNc1nc(-c2ccc([N+](=O)[O-])c(Cl)c2)cs1	24.1	6.1	-2.4	1.0	6.2	-7.2	·
CC(/C=C1\SC(=S)N(NC(=O)c2ccccc2C)C1=O)=C\c1ccccc1	0.8	1.9	-7.0	-4.2	-4.1	4.2	·
Oc1c(Cl)cc(Cl)cc1/C=C/c1ccc2cccc(O)c2n1	1.3	11.1	-3.8	14.2	51.0*	-2.6	48.7*
COc1ccc(CCOC(=O)c2ccc(NC(=O)CC#N)cc2)cc1	-3.2	-9.7	3.4	-3.6	53.2*	4.1	1.9
N#CC1=C(N)N2C(=C(C#N)C1c1ccc(Br)cc1)Nc1ccccc12 (configuration not stated)	·	·	·	·	63.2*	·	70.6*
CC(C)=C1C(=O)NN(c2ccc(C)c(Cl)c2)C1=O	10.3	0.3	-0.1	17.8	58.6*	-5.0	6.1
O=C(c1ccc2nc(-c3ccco3)c(-c3ccco3)nc2c1)N1CCN(c2ncccn2)CC1	2.2	20.9	-6.6	13.6	48.9*	-4.8	12.6
CCOC(=O)NC1(Nc2ccc(C)cc2)Oc2ccccc2O1	6.8	11.1	-10.3	3.6	45.6*	4.7	4.8
CCOC(=O)Cc1cc(=O)n2[nH]c(-c3ccc(Cl)cc3)cc2n1	4.8	2.8	0.5	18.7	34.6*	-1.6	7.8
Cc1cn([C@H]2C[C@H](O)[C@@H](CNCc3ccc(-c4cc(Cl)ccc4C(F)(F)F)o3)O2)c(=O)[nH]c1=O	·	·	-1.1	·	·	-0.4	·
C=CCN(C(=O)CNS(=O)(=O)c1ccccc1)C(C(=O)NCCOC)c1cccnc1 (configuration not stated)	3.6	3.6	3.8	4.1	0.8	-6.7	·
O=c1cc(-c2ccc(C3CCCCC3)cc2)[nH][nH]1	15.0	6.2	7.2	9.1	35.1*	-4.2	5.4
CCOCCCNC(=O)c1ccc(N2CCCC2)c(NS(=O)(=O)c2ccc(C)cc2)c1	3.8	3.5	-1.5	2.6	52.0*	3.4	3.3
Cc1cc(C(=O)N/N=C2\CC(=O)CC(C)(C)C2)c(C)n1-c1ccc(F)cc1	3.0	0.9	-8.0	18.7	41.4*	1.1	63.5*
COc1ccc(-c2nc3ccccc3c(=O)o2)cc1OC	-0.8	4.9	-0.6	41.0*	-5.1	11.6	·	PAFAH2 confirm=33.9*
SMILES	PAFAH1B2 inh	PAFAH1B3 FP inh	PKA-R1A act	PAFAH2 inh	pPAFAH FP inh	PKA-R2B activ	pPAFAH confirm	others
CCCNC(=O)COC(=O)c1ccc(N2CCCC2)c([N+](=O)[O-])c1	5.6	17.1	-8.6	64.7*	4.6	11.1	·	PAFAH2 confirm=50.9*
CC(Cc1c[nH]c2ccccc12)C(=O)NCc1ccco1 (configuration not stated)	1.1	11.5	1.6	-6.7	-4.3	-9.9	·
CC(=O)N1CCc2c(sc(NC(=O)CS(=O)(=O)c3ccc(F)cc3)c2C#N)C1	6.1	14.4	5.1	12.2	42.9*	17.4	6.8
Cn1c(NCCCO)nc2c(c1=O)C1(CCCCC1)Cc1ccccc1-2	19.2	4.7	-15.6	-0.5	-0.6	0.6	·
CCOC(=O)C1=C(C)NC(SCc2cc(=O)[nH][nH]2)=C(C#N)C1c1cccs1 (configuration not stated)	4.5	0.5	2.8	-1.9	46.7*	-4.3	12.9
Cc1cnc(CNC(=O)C2CCC(=O)N(CCc3ccc(Cl)cc3)C2)cn1 (configuration not stated)	1.0	8.6	5.6	-2.8	·	-5.6	·
CCC1CCC(N2CCN(c3ccc([N+](=O)[O-])cc3)CC2)CC1 (configuration not stated)	2.2	13.4	8.5	-1.0	·	0.8	·
Fc1cccc(-c2csc(-c3ccno3)n2)c1	2.0	-1.8	-15.8	-1.4	4.3	-1.2	·
CC(OC(=O)c1ccc(Cl)cc1)C(=O)NCc1ccc2c(c1)OCO2 (configuration not stated)	4.8	7.4	-5.0	6.9	53.7*	-0.4	2.4
CCOC(=O)C1=C(C)NC(SCC(N)=O)=C(C#N)C1c1cccs1 (configuration not stated)	1.0	2.0	-10.9	3.8	4.1	-1.9	·
CCN(c1cccc(C)c1)S(=O)(=O)c1ccc2c(c1)N(C(C)=O)CCS2	-2.4	9.8	1.8	-6.8	0.4	-5.8	·
Cc1ccc(N2CC(C(=O)NNC(=O)c3ccc(F)cc3)CC2=O)cc1 (configuration not stated)	8.0	8.0	-1.7	3.3	0.5	-5.7	·
CSc1ncccc1C(=O)NCCc1ccc(S(N)(=O)=O)cc1	-1.7	6.8	-0.1	-14.7	-0.2	-4.0	·
COC(=O)c1cc(S(=O)(=O)N(Cc2ccccc2)C(C)(C)C)c[nH]1	3.9	4.9	6.8	3.2	-5.3	-5.9	·
O=C(CSc1nc2scc(-c3ccco3)c2c(=O)n1-c1ccccc1)N1CCOCC1	-0.5	0.4	-2.4	-2.3	12.4	-4.0	·

High-throughput results (PubChem)
